# Test results published in the supplement of paper PMC10849652.
# The full data set covers some 8,800 targets. This sample favours those with a hit. About 0.5% of all pairs of compound and target were hits. A number with no mark means an inactive call.
# Key:
# Assay in all cases: log2 fold change, soluble protein after heating vs DMSO (PISA); higher = thermal stabilisation; K562 lysate, 10 uM; active = over 0.2 and 3.5 SD of the protein, either way, in both replicates (recomputed)
# [1] = compound: C=CC(=O)N1CCC[C@@H](n2nc(-c3ccc(Oc4ccccc4)cc3)c3c(N)ncnc32)C1 [ibrutinib]
# In short: (§1)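 K562 pellets were dounce-homogenised in PBS pH 7.4 with 1 mM MgCl2, and the crude extract at 1 mg/mL protein was treated with 10 μM compound for 30 min. Aliquots were heated for 3 min across 48°C-58°C, pooled, and brought to 0.5% NP-40 at 4°C; soluble protein was the supernatant after 21,000xg for 90 min. Soluble protein was quantified by TMTpro 16plex LC-MS/MS with channel sums equalised, and reported as log2 fold change in thermal stability against DMSO controls, with values from duplicates.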
# [2] = compound: CC(=O)c1cnc2ccc(-c3cc(Cl)c(O)c(Cl)c3)nc2c1N[C@H]1CC[C@H](CN(C)C)CC1
# In short: as §1
# [3] = compound: CC(C)(C)Cn1c(N)nc2ccc(-c3[nH]c(C(C)(C)C)nc3-c3ccc(F)cc3)nc21 [ralimetinib]
# In short: as §1
# [4] = compound: CC(C)(O)CC(=O)NCCn1ccc2ncnc(Nc3ccc(Oc4cccc(C(F)(F)F)c4)c(Cl)c3)c21
# In short: as §1
# [5] = compound: CC(C)C1=C2N=C(C=C(N2N=C1)NCC3=CC=CC=C3)NCCCCCCN
# In short: as §1
# [6] = compound: CC1=C(C(CC(=O)N1)C2=CC=C(C=C2)C(F)(F)F)C(=O)NC3=C(C=C4C(=C3)C=NN4)F
# In short: as §1
# [7] = compound: CC1=C(C2=C(C=C1)C(=O)C3=CC=CC=C3N2CCCN)C
# In short: as §1
# [8] = compound: CC1=C(C=C(C=C1)NC(=O)C2=CC(=CC=C2)C(C)(C)C#N)NC3=CC4=C(C=C3)N=CN(C4=O)C
# In short: as §1
# [9] = compound: CC1=C(C=C(C=C1)NC(=O)C2=CC(=CC=C2)N(C)C)NC(=O)C3=CC=C(C=C3)O
# In short: as §1
# [10] = compound: CC1=CC=C(C=C1)SC2=C3C=C(SC3=CN=C2)C(=O)N
# In short: as §1
# [11] = compound: CCCS(=O)(=O)Nc1ccc(F)c(C(=O)c2c[nH]c3ncc(Cl)cc23)c1F
# In short: as §1
# [12] = compound: CCN(CCCOc1ccc2c(Nc3cc(CC(=O)Nc4cccc(F)c4)[nH]n3)ncnc2c1)CCOP(=O)(O)O [barasertib]
# In short: as §1
# [13] = compound: CC[C@@H]1C(=O)N(C)c2cnc(Nc3ccc(C(=O)N[C@H]4CC[C@H](N5CCN(CC6CC6)CC5)CC4)cc3OC)nc2N1C(C)C [volasertib]
# In short: as §1
# [14] = compound: CCn1c(C(=O)N(C2CC2)C2CC2)cc2c3c(ncn3C)c(Nc3cc(C)n(C)n3)nc21
# In short: as §1
# [15] = compound: CCn1cc(-c2ccnc3[nH]c(-c4cccc(CN(C)C)c4)cc23)c(-c2ccc(NC(=O)N(C)C)cc2)n1
# In short: as §1
# [16] = compound: CN1CCC(CNc2ccc3ncc(-c4cccc(OC(F)(F)F)c4)n3n2)CC1
# In short: as §1
# [17] = compound: CN1CCN(CCOc2cc(OC3CCOCC3)c3c(Nc4c(Cl)ccc5c4OCO5)ncnc3c2)CC1 [saracatinib]
# In short: as §1
# [18] = compound: CN1CCN(c2nc(C3=C(c4c[nH]c5ccccc45)C(=O)NC3=O)c3ccccc3n2)CC1 [sotrastaurin]
# In short: as §1
# [19] = compound: CCCS(=O)(=O)Nc1ccc(F)c(C(=O)c2c[nH]c3ncc(-c4ccc(Cl)cc4)cc23)c1F [vemurafenib]
# In short: as §1
# [20] = compound: CC[C@@H]1C(=O)N(C)c2cnc(Nc3ccc(C(=O)NC4CCN(C)CC4)cc3OC)nc2N1C1CCCC1
# In short: as §1
# Chain of UniProt Q9Y4W2 (Q9Y4W2 whole entry, looked up): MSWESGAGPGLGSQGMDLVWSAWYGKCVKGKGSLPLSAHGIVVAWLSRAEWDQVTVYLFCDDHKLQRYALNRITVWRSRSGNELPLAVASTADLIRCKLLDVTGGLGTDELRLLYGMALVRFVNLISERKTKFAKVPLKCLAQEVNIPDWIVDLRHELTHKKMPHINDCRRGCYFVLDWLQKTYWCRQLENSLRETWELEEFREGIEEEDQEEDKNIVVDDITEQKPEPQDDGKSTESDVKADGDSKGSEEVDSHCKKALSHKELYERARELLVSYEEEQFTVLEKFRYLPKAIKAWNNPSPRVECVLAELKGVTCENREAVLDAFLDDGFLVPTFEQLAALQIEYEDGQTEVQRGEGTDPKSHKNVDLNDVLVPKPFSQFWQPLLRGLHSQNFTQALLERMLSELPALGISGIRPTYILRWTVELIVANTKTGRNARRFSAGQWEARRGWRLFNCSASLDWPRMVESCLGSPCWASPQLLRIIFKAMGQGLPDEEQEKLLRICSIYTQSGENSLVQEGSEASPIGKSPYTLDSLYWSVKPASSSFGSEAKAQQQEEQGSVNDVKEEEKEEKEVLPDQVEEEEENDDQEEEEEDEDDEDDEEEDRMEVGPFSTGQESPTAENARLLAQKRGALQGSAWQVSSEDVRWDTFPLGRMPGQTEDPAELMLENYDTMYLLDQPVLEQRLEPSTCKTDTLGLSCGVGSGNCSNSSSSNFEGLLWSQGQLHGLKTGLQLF
# Chain of UniProt Q12851 (Q12851 whole entry, looked up): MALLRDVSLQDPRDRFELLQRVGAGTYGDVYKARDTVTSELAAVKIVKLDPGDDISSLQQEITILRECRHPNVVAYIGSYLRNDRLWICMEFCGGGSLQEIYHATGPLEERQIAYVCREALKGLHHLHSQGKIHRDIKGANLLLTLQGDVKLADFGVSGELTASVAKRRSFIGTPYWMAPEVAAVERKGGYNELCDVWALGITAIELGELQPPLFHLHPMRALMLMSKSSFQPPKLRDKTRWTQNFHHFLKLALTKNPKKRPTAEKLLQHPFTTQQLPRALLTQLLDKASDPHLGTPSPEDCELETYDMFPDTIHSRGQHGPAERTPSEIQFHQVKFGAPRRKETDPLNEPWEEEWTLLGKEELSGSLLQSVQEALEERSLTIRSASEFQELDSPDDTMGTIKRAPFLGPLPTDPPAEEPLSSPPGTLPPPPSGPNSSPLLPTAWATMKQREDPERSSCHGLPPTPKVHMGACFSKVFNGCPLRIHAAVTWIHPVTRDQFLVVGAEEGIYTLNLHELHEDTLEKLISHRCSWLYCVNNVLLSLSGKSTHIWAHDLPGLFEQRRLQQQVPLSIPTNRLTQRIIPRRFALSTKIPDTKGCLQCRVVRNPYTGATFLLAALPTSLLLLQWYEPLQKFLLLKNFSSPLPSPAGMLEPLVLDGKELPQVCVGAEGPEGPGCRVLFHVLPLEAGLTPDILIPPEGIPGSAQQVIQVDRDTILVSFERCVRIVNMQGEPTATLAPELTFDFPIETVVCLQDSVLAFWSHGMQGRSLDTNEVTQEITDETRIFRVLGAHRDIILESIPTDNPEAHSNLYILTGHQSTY
# Chain of UniProt Q9NWR8 (Q9NWR8 whole entry, looked up): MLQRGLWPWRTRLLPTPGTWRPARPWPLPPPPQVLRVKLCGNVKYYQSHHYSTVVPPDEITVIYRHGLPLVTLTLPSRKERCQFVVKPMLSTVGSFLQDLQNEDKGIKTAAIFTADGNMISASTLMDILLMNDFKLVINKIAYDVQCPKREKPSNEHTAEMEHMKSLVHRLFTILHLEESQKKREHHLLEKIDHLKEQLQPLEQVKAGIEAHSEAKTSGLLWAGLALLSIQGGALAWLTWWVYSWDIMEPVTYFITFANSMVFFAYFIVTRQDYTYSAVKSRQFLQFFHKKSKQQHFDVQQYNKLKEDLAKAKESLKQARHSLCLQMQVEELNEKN
# Chain of UniProt P28482 (P28482 whole entry, looked up): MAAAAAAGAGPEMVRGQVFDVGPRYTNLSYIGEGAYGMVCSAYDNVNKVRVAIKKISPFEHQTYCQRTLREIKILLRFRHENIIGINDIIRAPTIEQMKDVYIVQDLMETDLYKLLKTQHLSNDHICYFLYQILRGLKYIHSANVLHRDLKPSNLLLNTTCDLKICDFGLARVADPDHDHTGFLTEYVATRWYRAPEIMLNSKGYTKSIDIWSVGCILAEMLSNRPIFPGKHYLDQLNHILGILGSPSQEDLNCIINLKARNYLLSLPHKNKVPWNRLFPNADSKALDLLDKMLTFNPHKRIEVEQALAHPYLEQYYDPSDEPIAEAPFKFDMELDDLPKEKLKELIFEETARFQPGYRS
# Chain of UniProt O95382 (O95382 whole entry, looked up): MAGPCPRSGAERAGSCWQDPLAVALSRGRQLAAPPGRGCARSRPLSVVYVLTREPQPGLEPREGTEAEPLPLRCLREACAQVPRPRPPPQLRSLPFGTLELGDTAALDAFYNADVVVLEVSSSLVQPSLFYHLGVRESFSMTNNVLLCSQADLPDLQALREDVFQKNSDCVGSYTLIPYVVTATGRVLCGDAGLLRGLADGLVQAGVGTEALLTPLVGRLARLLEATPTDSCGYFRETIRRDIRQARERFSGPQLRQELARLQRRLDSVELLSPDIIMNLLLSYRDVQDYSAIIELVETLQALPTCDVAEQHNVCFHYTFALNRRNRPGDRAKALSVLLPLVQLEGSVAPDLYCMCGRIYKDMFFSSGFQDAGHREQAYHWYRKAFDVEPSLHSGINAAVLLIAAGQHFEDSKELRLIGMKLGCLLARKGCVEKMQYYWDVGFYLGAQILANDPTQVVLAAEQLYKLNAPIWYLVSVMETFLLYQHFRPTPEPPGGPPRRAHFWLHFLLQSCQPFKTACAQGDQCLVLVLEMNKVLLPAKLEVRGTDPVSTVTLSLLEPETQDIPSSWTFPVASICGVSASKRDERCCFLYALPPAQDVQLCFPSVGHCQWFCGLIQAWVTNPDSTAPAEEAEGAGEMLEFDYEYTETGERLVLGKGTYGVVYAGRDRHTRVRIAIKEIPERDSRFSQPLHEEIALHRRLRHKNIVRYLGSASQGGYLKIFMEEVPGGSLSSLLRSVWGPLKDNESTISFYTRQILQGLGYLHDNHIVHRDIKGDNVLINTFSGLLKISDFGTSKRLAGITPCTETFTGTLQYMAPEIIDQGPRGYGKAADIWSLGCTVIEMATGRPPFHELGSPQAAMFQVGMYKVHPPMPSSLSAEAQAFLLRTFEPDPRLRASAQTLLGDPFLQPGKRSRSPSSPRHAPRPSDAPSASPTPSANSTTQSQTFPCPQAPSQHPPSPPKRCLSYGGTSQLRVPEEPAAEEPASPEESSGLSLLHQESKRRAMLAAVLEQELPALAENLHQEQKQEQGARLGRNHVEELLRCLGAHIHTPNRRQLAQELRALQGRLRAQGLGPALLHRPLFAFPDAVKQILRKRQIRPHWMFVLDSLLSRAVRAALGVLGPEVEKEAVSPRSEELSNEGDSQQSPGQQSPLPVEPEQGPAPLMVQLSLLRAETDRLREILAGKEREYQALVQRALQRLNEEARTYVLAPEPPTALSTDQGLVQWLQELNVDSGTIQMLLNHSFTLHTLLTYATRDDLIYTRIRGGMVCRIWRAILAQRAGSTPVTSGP
# Chain of UniProt Q8WXB1 (Q8WXB1 whole entry, looked up): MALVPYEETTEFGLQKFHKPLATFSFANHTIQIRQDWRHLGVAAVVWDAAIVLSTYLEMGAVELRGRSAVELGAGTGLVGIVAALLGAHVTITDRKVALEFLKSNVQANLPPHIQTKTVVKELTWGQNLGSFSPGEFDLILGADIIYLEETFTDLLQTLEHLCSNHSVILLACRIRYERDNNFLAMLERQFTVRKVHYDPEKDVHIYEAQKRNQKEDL
# Chain of UniProt P01116 (P01116 whole entry, looked up): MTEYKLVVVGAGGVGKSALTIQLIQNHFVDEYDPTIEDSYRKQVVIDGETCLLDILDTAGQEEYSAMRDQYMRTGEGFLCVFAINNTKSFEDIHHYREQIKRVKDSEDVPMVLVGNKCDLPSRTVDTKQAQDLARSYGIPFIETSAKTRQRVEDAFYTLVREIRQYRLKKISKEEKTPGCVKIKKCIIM
# Chain of UniProt O00522 (O00522 whole entry, looked up): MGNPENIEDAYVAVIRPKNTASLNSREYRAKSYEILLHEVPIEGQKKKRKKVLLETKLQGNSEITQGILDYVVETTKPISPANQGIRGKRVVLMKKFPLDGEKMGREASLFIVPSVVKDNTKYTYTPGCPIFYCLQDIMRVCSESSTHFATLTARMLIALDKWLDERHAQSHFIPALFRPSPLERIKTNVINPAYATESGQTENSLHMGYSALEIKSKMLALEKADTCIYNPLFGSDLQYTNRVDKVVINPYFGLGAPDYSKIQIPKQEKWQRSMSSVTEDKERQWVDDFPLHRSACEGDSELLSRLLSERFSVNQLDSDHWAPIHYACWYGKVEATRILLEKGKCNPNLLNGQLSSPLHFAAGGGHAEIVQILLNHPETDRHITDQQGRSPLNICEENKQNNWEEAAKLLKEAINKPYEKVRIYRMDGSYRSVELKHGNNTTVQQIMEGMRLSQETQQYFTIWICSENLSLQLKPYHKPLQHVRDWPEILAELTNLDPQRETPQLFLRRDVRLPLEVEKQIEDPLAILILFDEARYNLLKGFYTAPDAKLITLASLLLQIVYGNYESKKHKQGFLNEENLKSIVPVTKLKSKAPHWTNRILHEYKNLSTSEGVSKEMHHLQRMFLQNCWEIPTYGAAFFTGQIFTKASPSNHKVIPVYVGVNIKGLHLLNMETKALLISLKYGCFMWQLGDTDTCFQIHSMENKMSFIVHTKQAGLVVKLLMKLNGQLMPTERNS
# Chain of UniProt Q9H204 (Q9H204 whole entry, looked up): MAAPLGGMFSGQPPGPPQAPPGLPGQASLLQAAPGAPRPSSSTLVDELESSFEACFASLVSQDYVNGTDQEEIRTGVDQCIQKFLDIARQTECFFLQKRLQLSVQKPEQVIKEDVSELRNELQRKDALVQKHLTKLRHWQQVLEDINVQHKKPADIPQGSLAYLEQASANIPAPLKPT
Target,log2 fold change [1],log2 fold change [2],log2 fold change [3],log2 fold change [4],log2 fold change [5],log2 fold change [6],log2 fold change [7],log2 fold change [8],log2 fold change [9],log2 fold change [10],log2 fold change [11],log2 fold change [12],log2 fold change [13],log2 fold change [14],log2 fold change [15],log2 fold change [16],log2 fold change [17],log2 fold change [18],log2 fold change [19],log2 fold change [20]
MCUB (UniProt Q9NWR8),0.127,0.013,0.054,0.045,-0.063,0.039,-0.219,0.443 (active),0.04,0.204,-0.175,0.156,-0.041,-0.222,0,-0.054,-0.096,-0.008,,
MANEA (UniProt Q5SRI9),0,0.038,0.024,-0.1,0.041,,-0.009,0.037,0.114,0.068,-0.019,-0.071,-0.084,0.005,-0.627 (active),0.254,-0.059,-0.019,0.035,-0.001
MRPL28 (UniProt Q13084),0.151,0.04,0.027,-0.005,0.012,-0.112,-0.017,0.057,-0.012,0.023,0.009,0.053,0.019,0.024,0.411 (active),-0.356,-0.016,0.055,0.005,-0.06
MAP4K2 (UniProt Q12851),-0.036,0.337,-0.029,0.108,0.04,,-0.144,0.058,0.209,-0.207,-0.038,0.009,-0.035,-0.023,-0.317,0.105,0.005,0.053,0.198,-0.009
MPI (UniProt P34949),0.029,0.031,-0.06,0.009,-0.039,-0.004,-0.051,0.055,-0.012,-0.013,0.007,0.008,-0.02,-0.011,0.149,-0.067,-0.028,0.025,0.013,0.014
METTL21A (UniProt Q8WXB1),0.006,-0.106,0.021,-0.032,0,-0.019,-0.138,0,0.009,-0.032,0.04,0.062,-0.034,-0.054,-0.011,0.049,0.263 (active),0.04,,
MAPK1 (UniProt P28482),0.001,0,-0.066,0.012,-0.029,-0.022,0.023,-0.039,-0.03,0.003,-0.072,-0.015,-0.009,0.004,0.004,-0.023,0.002,-0.007,-0.022,-0.013
MARK1 (UniProt Q9P0L2),-0.006,-0.054,0.078,0.046,0.021,0.011,0.021,0.07,0.04,0.007,0.064,-0.038,-0.019,-0.018,-0.06,-0.241,0.021,-0.17,-0.006,-0.045
MRPL27 (UniProt Q9P0M9),-0.046,-0.057,0.023,-0.025,0.106,0.002,-0.195,-0.028,0.1,0.079,-0.051,-0.01,0.017,-0.006,0.926 (active),-0.218,0.009,0.05,,0.076
LAS1L (UniProt Q9Y4W2),-0.016,0.017,0.043,-0.017,0.042,0.035,-0.061,-0.006,0.037,0.035,0.007,-0.003,-0.069,0.009,-0.055,0.099,-0.031,0.049,-0.027,-0.051
MRPL35 (UniProt Q9NZE8),-0.019,-0.014,0.041,0.047,0.013,-0.012,-0.108,-0.032,0.032,0.01,-0.001,0.021,0.013,0.005,-0.124,-0.011,0.04,-0.019,0.091,
MAN2B2 (UniProt Q9Y2E5),-0.019,-0.026,0.008,0.083,-0.051,0.056,-0.013,-0.013,-0.024,0.012,-0.028,-0.047,-0.006,-0.022,0.648 (active),-0.649 (active),-0.053,-0.024,,-0.013
MCMBP isoform 2 (UniProt Q9BTE3),-0.032,-0.055,-0.138,0.068,0.114,-0.111,-0.05,0.063,0.12,0.005,0.081,-0.096,-0.004,0.047,,,-0.036,-0.015,-0.039,0.059
KRIT1 (UniProt O00522),0.089,-0.047,0.001,-0.02,0.045,-0.041,-0.075,0.045,-0.011,-0.095,0.051,-0.084,0.036,-0.052,,,-0.103,0.049,-0.084,-0.009
LRP1 (UniProt Q07954),,-0.017,,,,,,0.378,,-0.049,-0.072,,0.004,,,,,-0.043,0.15,-0.163
KRAS (UniProt P01116),,0.006,-0.023,0.063,-0.008,-0.037,0.018,-0.048,0.07,-0.058,0.019,,0.063,-0.053,-0.278 (active),0.06,0.066,0.012,0.061,0.019
MAP3K6 (UniProt O95382),,,,,,-0.12,,,,,,,,,,,,,-0.006,0.164
MED28 (UniProt Q9H204),,-0.067,-0.032,-0.025,-0.002,-0.088,-0.039,0.11,0.021,0.009,-0.004,,0.096,0.053,-0.063,0.322,-0.032,-0.028,,
